Our source for the max response and Potency values is PubChem BioAssay AID651814 (National Center for Advancing Translational Sciences (NCATS), 2012).

Hit rate of the full screen: of about 2,100 compounds, about 590 (28%) were called active. About 42% were inconclusive and are not listed. Calls come from the whole dose curve; as a rule, active = well fitted inhibition curve with a large enough effect; inconclusive = small, poorly fitted or top-dose-only effect; inactive = flat fitted curve, though single readings scatter. The list shows a part of the results.
Potency is the fitted concentration of half-maximal effect.

Sequence of DNA dC->dU-editing enzyme APOBEC-3F (Homo sapiens) (Q8IUX4 whole entry, looked up): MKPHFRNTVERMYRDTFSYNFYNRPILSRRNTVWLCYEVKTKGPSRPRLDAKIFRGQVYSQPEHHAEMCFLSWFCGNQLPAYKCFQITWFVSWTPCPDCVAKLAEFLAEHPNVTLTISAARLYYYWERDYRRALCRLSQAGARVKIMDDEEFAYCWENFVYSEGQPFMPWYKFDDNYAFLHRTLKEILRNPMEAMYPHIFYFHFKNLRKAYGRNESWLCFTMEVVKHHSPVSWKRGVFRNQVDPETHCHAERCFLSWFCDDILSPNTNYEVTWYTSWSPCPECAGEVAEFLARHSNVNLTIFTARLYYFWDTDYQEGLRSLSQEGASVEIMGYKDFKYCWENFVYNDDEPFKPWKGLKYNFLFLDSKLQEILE

The target in this test is DNA dC->dU-editing enzyme APOBEC-3F (Homo sapiens) (UniProt Q8IUX4). The experiment in a line: qHTS for inhibitors of Vif-A3F interactions: Cherry picks.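 For max response: % of control where 0% means no effect; active compounds raise eYFP fluorescence by blocking Vif-driven A3F loss.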 Note: nearly all actives have a fitted effect of over 70% in size. The following applies: HeLa A3F-eYFP + Vif (tagged APOBEC3F with the HIV-1 protein that degrades it), eYFP fluorescence, 24 h. The procedure, abridged:
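HeLa cells stably expressing A3F-eYFP plus Vif, cultured overnight, then exposed to compounds at several concentrations for 24 h at 37 deg C. Reduced Vif-driven degradation read as rising eYFP fluorescence (488 nm ex/500-530 nm em) by laser-scanning cytometry; MG132 as positive control.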
On to `COc1ccc2nc(NC(=S)NC(=O)c3ccco3)sc2c1`, for which the max response was -0.262% (inactive).

With `O=C(O)c1ccccc1/C=N/Nc1ccc(S(=O)(=O)N2CCOCC2)cc1[N+](=O)[O-]`, the max response is -0.875% (inactive). Take `COc1ccc(NC(=O)CSc2ccc3c4c(cccc24)C(=O)c2ccccc2-3)cc1`: the Potency was 8.2 µM (active). For `Cc1ccc2[nH]c(C(=O)NN=C3CCCCC3)c(-c3ccccc3)c2c1`, the max response is 0.516% (inactive).

For `C=CCn1cc(/C=C/c2cc[n+](C)cc2)c2ccccc21`, the Potency is 2.23 µM (active).

With `CCc1ccc2c(c1)NC(=O)C2(C)Cc1ccccc1Cl` (stereo not given), the max response is -19.4% (inactive). On the same count and under the same terms, to `O=C(COc1ccccc1)NC(=S)Nc1cccc2c(O)cccc12` belongs -15.7% (inactive). With `COc1ccc(N/C=C2\C(=O)CCc3c2oc2cc(Cl)c(O)c(Cl)c32)cc1`, the max response was -28.6% (inactive).

For `CCN(CC)c1ccc2c(c1)OC(N)=C(C#N)C2c1cccnc1` (stereo not given), the Potency is 17.7 µM (active). For `CCN(CC)c1ccc(/C=C/c2ccccn2)cc1`, the Potency was 5.17 µM (active). `N#C/C(=C/c1ccc(N2CCOCC2)o1)c1ccc(Cl)cc1`: the Potency is 4.61 µM (active). For `CNc1ccc(/C=C/c2ccnc3ccccc23)cc1`, the Potency was 14.6 µM (active). Still for that read-out and setting: the figure for `Cc1cc(N/N=C/c2ccc([N+](=O)[O-])o2)nc2ccccc12` is 16.4 µM (active).

Turning to `COc1ccc(/C=C2/CSC/C(=C/c3ccc(OC)c(OC)c3)C2=O)cc1OC`, the Potency is 5.59 µM (active). In the case of `N#C/C(=C/c1ccc(N2CCCCCC2)o1)c1ccc(Cl)cc1`, the Potency is 3.66 µM (active). Same read-out and setting: the figure for `CC(=O)c1cc(NC(=O)c2ccc(C)cc2)c(=O)oc1/C=C/N(C)C` is 20.6 µM (active).

Take `CC(=O)Nc1ccc(S(=O)(=O)Nc2nc3ccccc3nc2Nc2ccc3ccccc3c2)cc1`: the max response was 0.168% (inactive). On the same count and under the same terms, to `Cc1ccc(NC(=O)C2CCN(S(=O)(=O)c3ccc(Cl)c(C(F)(F)F)c3)CC2)nc1` belongs 1.5% (inactive). As to `COc1cc(Cl)c(C)cc1NC(=O)CN1CCN(C(=O)C2CC2)CC1`, the max response was -14.7% (inactive). As to `COc1cccc(NC(=O)c2sc3nc(C)c(C(=O)Nc4ccc(C)cc4C)c(-c4ccco4)c3c2N)c1`, the max response was -5.66% (inactive). Take `COc1cc2c(cc1OC)C1=CC(=O)C(=O)N1C(C)(C)C2`: the Potency is 14 µM (active).

On to `COCCNC(=S)N/N=C(\C)c1ccc(OC(F)F)cc1`, for which the max response is 0.658% (inactive). On to `COc1cc(/C=C2/SC(=S)N(Cc3ccccc3)C2=O)cc(Cl)c1O`, for which the Potency is 4.44 µM (active). On to `COc1cccc(NC(=O)Nc2nc(-c3ccc(OC)c(OC)c3)cs2)c1`, for which the max response was -25.2% (inactive). With `N#CC1=C(N)Oc2cc(N)ccc2C1c1ccc(F)cc1F` (stereo not given), the Potency was 18.4 µM (active). As to `Cc1nc(-c2ccc(Cl)cc2)sc1C(=O)NN`, the max response was -25% (inactive). On the same count and under the same terms, the figure for `COC(=O)[C@@H]1Cc2c([nH]c3ccccc23)C(C)(C)N1C(=O)CCl` is -14.3% (inactive); for `O=C(NCc1ccco1)C1Cc2c(-c3cccc(F)c3)ccnc2O1` (stereo not given) it is -27.2% (inactive); for `CCCC(=O)NC(c1ccc(OC)cc1)c1ccc2cccnc2c1O` (stereo not given) it is 0.49% (inactive). Consider `C/C(=N\Nc1nccnc1Cl)c1ccc(Cl)c(Cl)c1`, for which the max response is 0.009% (inactive). On the same count and under the same terms, the figure for `Cc1ccc(C)c(N2CCN(C(=O)c3cccn4c(=O)c5sccc5nc34)CC2)c1` is -29.7% (inactive); for `CC(=O)Nc1ccc2c(c1)Cc1ccc(Cl)cc1-2` it is -9.88% (inactive); for `Cc1cccc(C(=O)Nc2nnc(C3=COCCO3)o2)c1` it is 0.472% (inactive). In the case of `O=S(=O)(Nc1nc2ccccc2nc1N1CCN(c2ccccn2)CC1)c1ccc(Cl)cc1`, the Potency was 18.4 µM (active).

In the case of `COc1ccc(NC(=O)c2sc3nc(-c4ccc(OC)cc4)cc(C(F)(F)F)c3c2N)cc1`, the Potency was 1.3 µM (active). Regarding `CN(C)c1ccc(/C=C/C(=O)c2c(O)c3ccccc3oc2=O)cc1`, the Potency is 1.46 µM (active). Regarding `CCc1cccc2c(C(O)c3c[nH]c4ccccc34)c[nH]c12` (stereo not given), the Potency was 18.4 µM (active). For `COc1ccc(-c2cc(NC(C)=O)c3ncc(-c4cc(OC)c(OC)c(OC)c4)n3c2)cn1`, the Potency was 4.98 µM (active).

For `CCOC(=O)/C=c1/s/c(=C\c2c(OC)ccc3ccccc23)c(=O)n1CC(=O)NCC1CCCO1` (stereo not given), the Potency is 11.2 µM (active). `Cc1ccc(S(=O)(=O)N2CCCCC2)cc1NC(=O)Cn1ncc(Cl)c(Cl)c1=O`: the max response was -13.3% (inactive). `Cc1ccc(N=Cc2c(O)n(-c3nccs3)c(=O)c3ccccc23)c(C)c1`: the max response was -4.13% (inactive).

Turning to `CCOC(=O)C1=C(Cc2ccc(Cl)cc2)C(=O)c2ccccc2C1=O`, the Potency is 16.4 µM (active).

`CN(C)c1ccc(/C=C2\SC(N3CCCCC3)=NC2=O)cc1`: the Potency was 16.4 µM (active). Regarding `O=C(C[n+]1cccc2cc(Cl)ccc21)c1ccc2ccccc2c1`, the Potency is 18.4 µM (active). On the same count and under the same terms, to `Cn1cccc1/C=C1\CC(C(C)(C)C)C/C(=C\c2cccn2C)C1=O` (stereo not given) belongs 4.11 µM (active). `COc1ccc(OCCCC(=O)N2CCN(S(=O)(=O)c3cccc(F)c3)CC2)cc1`: the max response is -3.23% (inactive). On the same count and under the same terms, the figure for `O=C(Oc1ccc(Cl)c2cccnc12)c1ccco1` is -0.0527% (inactive).

Consider `COc1ccccc1/C=C/C=N/n1c(-c2ccc(C)cc2)n[nH]c1=S`, for which the max response is -22% (inactive). `COCc1ccc(O)c2ncccc12`: the max response was 1.62% (inactive). Consider `N#C/C(=C\c1cccc(O)c1)c1nc2ccccc2o1`, for which the Potency was 3.53 µM (active). As for `Cc1cc(-c2nc(C)c(C(=O)NN)s2)no1`, the max response is -13.4% (inactive). The same measure, in the same setting: the figure for `CCC(=O)NC(=S)Nc1cccc(Cl)c1N1CCCC1` is -0.93% (inactive). In the case of `Cc1ccc(-c2cc(NC=O)c3ncc(-c4cnn(C)c4)n3c2)cc1`, the Potency was 7.9 µM (active).

As for `COc1ccc(N=Cc2oc3ccc4ccccc4c3c2O)cc1`, the Potency is 5.17 µM (active).

As to `O=C(N/N=C/C=C/c1ccco1)c1ccncc1`, the max response is -0.284% (inactive). On to `Cc1ccc(S(=O)(=O)c2cc3ccccc3oc2=Nc2ccc3c(c2)OCO3)cc1`, for which the max response was -1.94% (inactive). With `O=C1NC(c2ccccc2Br)=N/C1=C\c1ccco1`, the max response was -25.1% (inactive). Take `Cc1sc2ncnc(N=Nc3c(O)[nH]c4ccccc34)c2c1C`: the Potency is 13 µM (active). As to `COc1ccccc1-c1cc(NC=O)c2ncc(-c3ccc(S(C)(=O)=O)cc3)n2c1`, the Potency was 7.04 µM (active). On the same count and under the same terms, to `CN(C)c1ccc(/C=N/NC(=O)c2cc(-c3ccc4c(c3)OCO4)n[nH]2)cc1` belongs 17.7 µM (active). The same measure, in the same setting: the figure for `Cn1cccc1/C=C1\SC(=Nc2ccc(O)cc2)NC1=O` is 12.5 µM (active); for `CC(=O)c1sc2nc(-c3cccs3)cc(C(F)(F)F)c2c1N` it is 7.31 µM (active). `Cc1cc(NC(=O)/C(C#N)=C/c2ccc(-c3ccc(SC(F)F)cc3)o2)n(-c2ccccc2)n1`: the Potency is 3.66 µM (active). With `Nc1c(C(=O)c2ccc(Cl)cc2)sc2nc3c(cc12)CCC3`, the Potency is 23.1 µM (active).

As to `Cc1ccc(Cn2c(SCc3ccc(C(=O)NC4CCCC4)cc3)nc3ccncc32)cc1`, the max response was -0.957% (inactive).

In the case of `COc1ccc(-n2cc3c(-c4cccc(Br)c4)nnc(C)c3n2)cc1`, the max response was -1.46% (inactive). In the case of `COc1ccc(C(=O)c2sc3nc(-c4ccc(C)cc4)cc(C(F)(F)F)c3c2N)cc1`, the Potency was 8.2 µM (active). As for `COC(=O)C1=COC(C)C2CN3CCc4c([nH]c5cc(OC)c(OC)cc45)C3CC12` (stereo not given), the max response is -8.29% (inactive). Consider `O=[N+]([O-])c1ccc(N/N=C/c2sc(N3CCOCC3)nc2-c2ccccc2)c(S(=O)(=O)Nc2ccccc2Cl)c1`, for which the Potency is 9.2 µM (active).

As for `Cc1c(Cl)cccc1-c1ccc(/C=C(\C#N)c2nc3ccccc3[nH]2)o1`, the Potency was 20.6 µM (active). Consider `Cc1cc(C(F)(F)F)c2c(N)c(C(=O)Nc3cc(C)on3)sc2n1`, for which the max response is -20.9% (inactive). Take `COc1ccc(-c2csc(-c3ccc(O)cc3)n2)cc1`: the max response was -24.3% (inactive). As for `COCCNC(=S)N/N=C(\C)c1ccccc1O`, the max response was 0.575% (inactive). Same read-out and setting: to `O=Cc1s/c(=N\S(=O)(=O)c2ccccc2)n(CCCCl)c1Cl` belongs -29.9% (inactive).

Consider `CS(=O)(=O)N1N=C(c2ccccc2)CC1c1ccc2c(c1)OCO2` (stereo not given), for which the Potency is 14 µM (active). In the case of `CSc1nc(Sc2ccccc2Cl)c2ccccc2n1`, the max response was -25.9% (inactive). Take `CN(C)c1ccc(C=Cc2nccc3ccccc23)cc1`: the Potency is 11.2 µM (active). Turning to `CCCOc1ccc(N)cc1N`, the max response was 4.36% (inactive).

On to `COc1ccc2nccc(/C=C/c3ccc(N(C)C)cc3)c2c1`, for which the Potency was 23.1 µM (active). On the same count and under the same terms, the figure for `O=C1/C(=C\c2cc([N+](=O)[O-])ccc2O)SC(=S)N1Cc1ccc(Cl)cc1` is 20.6 µM (active); for `Cc1ccc(NC(=O)c2ccc(NCc3ccco3)c([N+](=O)[O-])c2)cc1Cl` it is 16.4 µM (active). `Cc1ccccc1NCC(=O)N=Nc1c(O)[nH]c2ccc([N+](=O)[O-])cc12`: the max response was -1.42% (inactive). As for `CN(C)c1ccc(/C=C/c2cc(N(C)C)nc3ccccc23)cc1`, the Potency was 9.2 µM (active). In the case of `CCC(C)n1c(NC(=O)c2ccccc2)c(C#N)c2nc3ccccc3nc21` (stereo not given), the Potency is 16.4 µM (active).

As to `CC[n+]1c(/C=C/N(C)c2ccccc2)oc2ccc(F)cc21`, the Potency was 11.2 µM (active).

Turning to `O=C1c2cccc3c(N4CCCCC4)ccc(c23)C(=O)N1c1ccc(O)cc1`, the max response was -17.3% (inactive). Take `CCC(C)Sc1cc(-c2nc3ccccn3c2NC2CCCCC2)ccc1OC` (stereo not given): the max response was -11.6% (inactive). Same read-out and setting: to `O=C(CC1CC2CCC1C2)Nc1nc(-c2ccccn2)cs1` (stereo not given) belongs 0.305% (inactive). Consider `N#C/C(=C\c1ccc(N2CCCCC2)o1)C(N)=O`, for which the Potency was 15.8 µM (active). Consider `Cc1ccc2c(c1C)NC(=O)CC(c1ccccc1O)=N2`, for which the max response is 0.01% (inactive).

For `CN1CCN(c2nc3ccccc3nc2NS(=O)(=O)c2ccc(Br)cc2)CC1`, the max response was -2.09% (inactive). For `O=C(Nc1ccc(Cl)cn1)c1cccc(S(=O)(=O)N2CCCCCC2)c1`, the max response was -1% (inactive). With `CCCCOc1ccc(/C=C/C2=CC(C)(C)NC(=S)N2)cc1OCC`, the max response is -3.97% (inactive). As to `CCC(C)Sc1ccc(-c2nc3cc(C)ccn3c2NC2CCCCC2)cc1` (stereo not given), the max response was -4.06% (inactive). As for `COc1cc(C(=O)N/N=C/C2CC=CCC2)cc(OC)c1OC` (stereo not given), the max response is -15.3% (inactive).
